High-throughput results: PubChem BioAssay, Buhrlage Lab, Dana-Farber Cancer Institute and Novartis Institutes for BioMedical Research (Cambridge, Mass)
A selection: hits, their analogues and other compounds. The true share with any hit is near 12%.
USP30 inh = inhibitors of human USP30 deubiquitinase; inhibition, % at 25 µM; hit rate 5.3% among 47,000; purified USP30, Ub-rhodamine cleavage fluorescence; Ubiquitin carboxyl-terminal hydrolase 30 (Homo sapiens), Q70CQ3
Target sequence (Q70CQ3 whole entry, looked up): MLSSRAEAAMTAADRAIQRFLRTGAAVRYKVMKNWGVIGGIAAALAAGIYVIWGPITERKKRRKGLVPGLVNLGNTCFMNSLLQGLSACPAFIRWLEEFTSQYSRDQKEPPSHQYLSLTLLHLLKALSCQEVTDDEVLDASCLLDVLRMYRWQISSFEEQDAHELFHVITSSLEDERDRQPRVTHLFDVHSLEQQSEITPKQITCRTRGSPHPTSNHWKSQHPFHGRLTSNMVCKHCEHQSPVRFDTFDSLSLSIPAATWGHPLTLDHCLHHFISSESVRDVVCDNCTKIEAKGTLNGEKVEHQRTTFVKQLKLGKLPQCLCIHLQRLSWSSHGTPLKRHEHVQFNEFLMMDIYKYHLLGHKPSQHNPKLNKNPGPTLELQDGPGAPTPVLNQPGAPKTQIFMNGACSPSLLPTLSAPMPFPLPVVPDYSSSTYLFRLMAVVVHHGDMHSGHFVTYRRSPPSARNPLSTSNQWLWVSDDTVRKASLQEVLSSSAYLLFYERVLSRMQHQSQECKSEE
USP28 block = inhibitors of human USP28 deubiquitinase; Ubiquitin carboxyl-terminal hydrolase 28 (Homo sapiens), Q96RU2; purified USP28, Ub-rhodamine cleavage fluorescence, 30 min; inhibition, % at 25 µM; hit rate 3% among 47,000; AID 1645857, 2021
OTUD3 inh = inhibitors of human OTUD3 deubiquitinase | OTU domain-containing protein 3 (Homo sapiens), Q5T2D3 | purified OTUD3, Ub-rhodamine fluorescence, 2 h | inhibition, % at 25 µM | hit rate 0.7% among 47,000
USP17 inh = inhibitors of human USP17 deubiquitinase | Ubiquitin carboxyl-terminal hydrolase 17-like protein 5 (Homo sapiens), A8MUK1 | purified USP17, Ub-rhodamine cleavage fluorescence, 3 h | inhibition, % at 50 µM | hit rate 6.5% among 47,000
Of the large screens only hits and unclear results are named; the others gave an inactive call. No stated cut-off is given here; in the data, active means inhibition above about 30%; inactive means the rest.

CC1=C(C(=O)OCc2ccc3c(c2)OCO3)C(c2ccccc2C)CC(=O)N1 (centres undefined)	none
CCC(=O)Nc1nc2cc(NC(=O)Nc3ccc(C)cc3)ccc2s1	USP30 inh 42
O=C(c1snc2c(=O)n(C3CC3)c(=O)[nH]c12)N1CC=C(c2ccccc2)CC1	none (no result: USP17 inh)
O=C(Cn1cnc2ccccc2c1=O)c1c[nH]c2ccccc12	USP30 inh 43.7, USP28 block 31.9, USP17 inh 47.1
Cc1ccc(C)c(NC(=O)CCc2c(C)nn(-c3cc(N(C)C)ncn3)c2C)c1	USP30 inh 31
CC1CN(Cc2ccccc2)c2nc3c(c(=O)n(CCN4CCCCC4)c(=O)n3C)n2C1 (centres undefined)	none
COc1ccc(N(C(=O)CCCC(=O)Nc2ccccn2)C(C(=O)NC2CCCCC2)c2ccc(Cl)cc2)cc1 (centres undefined)	USP30 inh 37, USP17 inh 33
CS(=O)(=O)c1cccc(N2CCN(Cc3ccc(F)cc3F)C2=O)c1	USP28 block 33
CC(C)Oc1ccc(S(=O)(=O)N2CCOCC2)cc1NCC(=O)Nc1ccc(C(C)(C)C)cc1	USP30 inh 33.2
COC(=O)[C@@H]1C[C@@]23CCCN4CC[C@@]5(c6ccccc6N[C@]15[C@@H]2C)[C@@H]43	none
COc1ccc(OC)c(NC(=O)c2sccc2Oc2ccc(F)cc2[N+](=O)[O-])c1	USP30 inh 30
CCn1cc2c(n1)c(=O)n(Cc1ccc(C)cc1)c(=O)n2CC(=O)Nc1ccc(F)cc1	USP17 inh 81
Cc1ccc2[nH]cc(S(=O)(=O)c3cc(F)cc(F)c3)c(=O)c2c1	none
Cc1ccc(CC(=O)NC(C)C(=O)Nc2nc3ccccc3[nH]2)cc1 (centres undefined)	none
O=C(CC(NCc1ccco1)C(=O)O)Nc1cccc(Cl)c1Cl (centres undefined)	USP30 inh 32
CSc1cccc(NC(=O)NCCN2CCNC2=O)c1	none
COc1cc(Cl)ccc1C(=O)Nc1cccc(-n2cnnn2)c1C	USP30 inh 46.7, USP17 inh 82.3
COc1ccccc1NC(=O)Nc1ccc2sc(NC(=O)C3CCCCC3)nc2c1	USP30 inh 31
c1ccc(-n2nnc(-c3noc(-c4ccccn4)n3)c2-c2ccncc2)cc1	USP17 inh 63.5
Cc1cn2c(=O)c(C(=O)Nc3ccccc3Cl)cnc2s1	none
Fc1ccc(-c2cnc(N3CCN(c4ccccn4)CC3)nc2)cc1	USP30 inh 31
CC1CCN(C(=O)Nc2cccc(C#N)c2)Cc2nc3ccccc3n21 (centres undefined)	none
O=C(CSc1nc2ccsc2c(=O)n1Cc1ccccc1)Nc1ccccc1C(F)(F)F	USP17 inh 55 (no result: USP30 inh, USP28 block)
Cc1cccnc1Nc1ccc(C2CCN(Cc3ccc4c(c3)n(C)c(=O)n4C)CC2)nc1	none
CC(=O)Nc1ccc(NC(=O)N[C@H]2C[C@H]3CN(C)c4ccccc4CN3C2)cc1	USP28 block 31
COc1ccc(OC)c(NC(=O)c2ccc(C)c(F)c2)c1	none
CC1(C)Cc2nc3oc4c(NC5CCCCC5)ncnc4c3cc2CO1	none
Cc1cc(C)c(COc2ccc3c(c2C)OC(C)(C)CC3=O)c(C)c1	USP30 inh 30
COc1ccc(NC(=O)Cn2cc(C(=O)c3ccc(F)cc3)c(=O)c3cc(C)ccc32)cc1	USP30 inh 32, USP17 inh 75
COc1ccc(OC)c(NC(=O)[C@H]2C[C@H](C)N[C@]23C(=O)Nc2c(Cl)cccc23)c1	none
CCN1CCN(Cc2nc(-c3ccc(N4CCCC(C)C4)nc3)no2)CC1 (centres undefined)	none
COc1cc2c(=O)n(CC3CCCO3)c(=O)n(CC(=O)c3ccc4c(c3)OCO4)c2cc1OC (centres undefined)	none
CCOC(=O)c1cc2c(ccn2-c2ccc(F)cc2)n1CC(=O)NC1CCCCC1	none
Cc1ccc(NC(=O)c2nnn(-c3cccc(F)c3)c2C)cc1C	none
O=C(O)CC1(CC(=O)NCc2ccc(C(F)(F)F)cc2)CCCCC1	USP30 inh 32.0
Cc1cccc(-n2nnc(C(=O)Nc3ccc(F)cc3)c2C)c1	USP30 inh 32
CC1NC(=O)C(CC(N)=O)NC(=O)C(C(C)O)NC(=O)C(C(C)C)NC(=O)C(C(C)C)NC(=O)C(NC(=O)CC(O)CCCCCCCCCCCCN=C(N)N)C(C)OC1=O (centres undefined)	USP30 inh 90, USP28 block 84, OTUD3 inh 83, USP17 inh 70
O=C(NCc1noc(C2CCCCC2)n1)c1ccccc1C(F)(F)F	none
COc1ccc(OCCn2c(C3CC(=O)N(C)C3)nc3ccccc32)cc1 (centres undefined)	none
Cc1cccc(CNC(=O)Cn2cc(-c3nnc(C)o3)c3ccccc32)c1	none
COc1cc2[nH]c(=O)n(Cc3ccc(C(=O)NCc4ccco4)cc3)c(=O)c2cc1OC	none
COc1ccc(NC(=O)CSc2nnc(-c3cc4ccccc4n3C)o2)cc1	none
COc1cc2c(c(OCC(=O)Nc3ccc4c(c3)OCCO4)c1)C(=O)O[C@@H](C)CCCC(=O)CCCCC2	USP30 inh 51.3
Cc1c(C)n(C)c2ccc(C(=O)N3CCN(c4ccccn4)CC3)cc12	none
O=C(c1ccco1)N(Cc1ccccc1Cl)c1ccccn1	none
COc1ccc(C)cc1Nc1cc(C)nc2nc(-c3ccco3)nn12	none
Cc1cc(C2CCCN2C(=O)c2cc(-c3ccc(Cl)cc3)on2)no1 (centres undefined)	none
N[C@@H](C[C@H]1CCC(=O)[C@@H]2O[C@H]12)C(=O)O	none
CC(=O)c1ccc(N2CCN(C(=O)c3cc(Cl)c4c(c3)OCCO4)CC2)cc1	USP30 inh 34, USP17 inh 64
Cc1ccc2c(=O)cc(C(=O)NCC(c3ccco3)N3CCCC3)oc2c1 (centres undefined)	none
CC(C)n1cnc2c(-c3ccccc3)cn(CC(=O)NCc3ccccc3)c2c1=O	USP17 inh 36
Cc1cc(C)c(C#N)c(SCC(=O)Nc2ccc3c(c2)OCO3)n1	none
CCc1nc(-c2cccc(-c3noc(-c4cnccn4)n3)c2)cs1	none
CCC1(CC)Oc2ccc(C(=O)CCN(C)C)cc2O1	USP30 inh 35
Cc1ccc(NC(=O)c2cnc(N3CCOCC3)nc2)cc1F	USP30 inh 46, USP17 inh 89
CC1(c2ccco2)NC(=O)N(CC(=O)Nc2ccc(N3CCCCCC3)cc2)C1=O (centres undefined)	USP17 inh 44
Cn1ncc2c(Nc3ccc(Cl)cc3)nc(NCCc3ccccc3)nc21	USP30 inh 41.5, USP17 inh 36.5
COc1ccc(C(C(=O)NC2CCCCC2)N(C(=O)CCCC(=O)Nc2ccccn2)c2ccccc2C)cc1 (centres undefined)	USP17 inh 56
O=C(/C=C/c1ccccc1)N1CCN(C2=NS(=O)(=O)c3ccccc32)CC1	USP30 inh 80
COc1ccccc1CNC(=O)c1ccc2c(c1)CCCN2S(C)(=O)=O	none
CSc1ccccc1C(=O)Nc1nc(-c2ccncc2)cs1	USP30 inh 34, USP17 inh 55
